Source: the supplement of paper PMC13380429

System: Vero E6 infected with SARS-CoV-2
Test: inhibition of SARS-CoV-2 cytopathic effect; higher = more antiviral protection, active = above 15
Conditions: 48 h

Measured: inhibition of SARS-CoV-2 cytopathic effect

COc1cccc2c1c(O)c(C(=O)N(C)c1ccc(C(F)(F)F)cc1)c(=O)n2C [tasquinimod]
inactive: 1 nM 1.2% | 8.33 nM 3.29% | 100 nM 1.4% | 833.33 nM 1.35% | 10000 nM 1.05%

CCCNS(=O)(=O)Nc1ncnc(OCCOc2ncc(Br)cn2)c1-c1ccc(Br)cc1 [macitentan]
inactive: 1 nM 0.7% | 8.33 nM -1.57% | 100 nM -0.9% | 833.33 nM 1.28% | 10000 nM 4.76%

COc1c(C)c2c(c(O)c1C/C=C(\C)CCC(=O)O)C(=O)OC2 [mycophenolic-acid]
inactive: 1 nM -0.65% | 8.33 nM -1.16% | 100 nM 0.96% | 833.33 nM 2.06% | 10000 nM 12.9%

COc1ccc(CCNCC(O)COc2cccc(C)c2)cc1OC (stereo not given) [bevantolol]
inactive: 1 nM -3.29% | 8.33 nM -3.57% | 100 nM -4.47% | 833.33 nM -3.25% | 10000 nM -5.37%

CNS(=O)(=O)CCc1ccc2[nH]cc(C3CCN(C)CC3)c2c1 [naratriptan]
inactive: 1 nM -2.05% | 8.33 nM 0.47% | 100 nM 2.08% | 833.33 nM -3.05% | 10000 nM -1.76%

CC(C)NCC(O)COc1cccc2[nH]c3ccccc3c12 (stereo not given) [carazolol]
inactive: 1 nM 1.76% | 8.33 nM -2.21% | 100 nM -1.61% | 833.33 nM 0% | 10000 nM -4.08%

CC[C@H]1OC(=O)C[C@@H](O)[C@H](C)[C@@H](O[C@@H]2O[C@H](C)C[C@H](N(C)C)[C@H]2O)[C@@H](CC=O)C[C@@H](C)C(=O)/C=C/[C@]2(C)O[C@H]2[C@@H]1C [rosamicin]
inactive: 1 nM 1.84% | 8.33 nM 0.4% | 100 nM -1.22% | 833.33 nM 2.62% | 10000 nM 9.6%

CC(C)(C)NCC(O)c1cc(Br)no1 (stereo not given) [broxaterol]
inactive: 1 nM -1.51% | 8.33 nM -0.09% | 100 nM -1.23% | 833.33 nM -0.44% | 10000 nM -2.74%

CC(C)(C)NCC(O)CSc1nc(-c2ccc(C(N)=O)s2)cs1 (stereo not given) [arotinolol]
inactive: 1 nM -12.3% | 8.33 nM -9.63% | 100 nM -11% | 833.33 nM -9.7% | 10000 nM -6.09%

CC(=O)[C@H]1CC[C@H]2[C@@H]3C[C@H](C)C4=CC(=O)CC[C@]4(C)[C@H]3[C@@H](O)C[C@]12C [medrysone]
inactive: 1 nM -0.04% | 8.33 nM 1.55% | 100 nM -1.22% | 833.33 nM 0.73% | 10000 nM 3.22%

CCc1cc2c(c(CC)n1)CCC(=O)N2Cc1ccc(-c2ccccc2-c2nnn[nH]2)cc1
inactive: 1 nM -4.46% | 8.33 nM -5.09% | 100 nM -2.79% | 833.33 nM -3.64% | 10000 nM -0.49%

O=[N+]([O-])O[C@H]1CO[C@H]2[C@@H]1OC[C@H]2O[N+](=O)[O-] [isosorbide-dinitrate]
inactive: 1 nM -1.2% | 8.33 nM 2.2% | 100 nM 2.2% | 833.33 nM 1.87% | 10000 nM 3.34%

Nc1ncnc2nc(-c3ccc(N4CCOCC4)nc3)cc(-c3cccc(Br)c3)c12
inactive: 1 nM -0.77% | 8.33 nM -1.24% | 100 nM -5% | 833.33 nM -0.05% | 10000 nM -1.01%

CCC(C/C=C/c1ccccc1)(c1ccccc1)N(C)CC1CC1 (stereo not given) [igmesine]
inactive: 1 nM -0.08% | 8.33 nM 0.01% | 100 nM -2.22% | 833.33 nM -1.63% | 10000 nM 6.93%

CC(C)(S)C(=O)N[C@@H](CS)C(=O)O [bucillamine]
inactive: 1 nM 0.66% | 8.33 nM 4.25% | 100 nM 5.04% | 833.33 nM 3.9% | 10000 nM -4%

CCS(=O)(=O)N(Cc1cccnc1)c1cccc(-c2ccc(C#N)cc2)c1
inactive: 1 nM 1.24% | 8.33 nM 1.74% | 100 nM 1.23% | 833.33 nM 4.38% | 10000 nM 8.38%

CCCC(=O)O[C@]1(C(=O)CCl)[C@@H](C)C[C@H]2[C@@H]3CCC4=CC(=O)C=C[C@]4(C)[C@@]3(F)C(=O)C[C@@]21C [clobetasone-butyrate]
inactive: 1 nM -0.68% | 8.33 nM -1.04% | 100 nM -5.39% | 833.33 nM -1.94% | 10000 nM 0.48%
